Structures can show the parent of a compound that is named as a salt.
What was measured:
Settings in all cases: compound concentration in added solution (µM; 5 µl added to 20 µl cells): 10; 18 h
A431 [1] = experiment: LBPA endosome anti-LBPA integrated intensity (sum per cell), Z-score; higher = more LBPA staining
Method in brief: (§1)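 After 18 h on 5 µl of 10 µM compound solution in duplicate 384-well imaging plates, HeLa MZ or A431 cells, seeded at 3,500 per well in 20 µl, were fixed with 4% PFA. They were then labelled with 6C4 anti-LBPA antibody, filipin, propidium iodide and CellTracker green, and four 20× fields were recorded per well. Integrated LBPA or filipin intensity per cell, whole-cell or within LBPA endosomes, came from MetaXpress segmentation and was normalised to Z-scores in AcuityXpress.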

HeLa MZ [2] = experiment: as above
Method in brief: as §1

A431 [3] = experiment: whole-cell filipin (free cholesterol) integrated intensity, Z-score; higher = more cholesterol staining
Method in brief: as §1

HeLa MZ [4] = experiment: as above
Method in brief: as §1

A431 [5] = experiment: filipin (cholesterol) integrated intensity within LBPA endosomes, Z-score; higher = more cholesterol in LBPA endosomes
Method in brief: as §1

HeLa MZ [6] = experiment: as above
Method in brief: as §1

SMILES | LBPA endosome anti-LBPA integrated intensity (z-score) (A431 [1]) | LBPA endosome anti-LBPA integrated intensity (z-score) (HeLa MZ [2]) | whole-cell filipin (z-score) (A431 [3]) | whole-cell filipin (z-score) (HeLa MZ [4]) | filipin (z-score) (A431 [5]) | filipin (z-score) (HeLa MZ [6])
CCOC(=O)[C@H](CCc1ccccc1)N[C@H]1CCc2ccccc2N(CC(=O)O)C1=O [Benazepril HCl] | -0.544 | -0.517 | -0.676 | -0.703 | -0.597 | -0.712
Cc1ccccc1OCC(O)CO (centres undefined) [Mephenesin] | -0.324 | 0.139 | -0.27 | 0.183 | -0.409 | -0.223
CNCC(O)c1ccc(O)c(O)c1 (centres undefined) [Racepinephrine HCl] | -0.253 | -0.0976 | 0.725 | 0.18 | -0.509 | -0.366
C/C=C(/C(=C/C)c1ccc(O)cc1)c1ccc(O)cc1 [Dienestrol] | -0.546 | -0.673 | -0.449 | -0.338 | -0.497 | -0.451
CC(CN(C)C)CN1c2ccccc2CCc2ccccc21 (centres undefined) [Trimipramine maleate salt] | 2.39 | 1.13 | 1.92 | 0.599 | 2.57 | 1.53
CCCCCCCCNC(C)C(O)c1ccc(SC(C)C)cc1 (centres undefined) [Suloctidil] | 2.96 | -0.389 | 1.67 | 1.53 | 3.3 | 3.27
C[N+]1(C)CCC(=C(c2ccccc2)c2ccccc2)CC1 [Diphemanil methylsulfate] | -0.603 | -1.21 | -0.868 | -0.964 | -0.428 | -0.688
CC(N)C12CC3CC(CC(C3)C1)C2 (centres undefined) [Rimantadine Hydrochloride] | -0.677 | -0.134 | -0.496 | 0.106 | -0.59 | -0.56
OC(CCN1CCCCC1)(c1ccccc1)C1CCCCC1 (centres undefined) [Trihexyphenidyl-D,L Hydrochloride] | 1.27 | 1.51 | 0.138 | -0.301 | 0.357 | 0.149
C=C(CC)C(=O)c1ccc(OCC(=O)O)c(Cl)c1Cl [Ethacrynic acid] | -0.359 | -0.213 | -0.0585 | 0.416 | -0.423 | -0.312
CC(=O)c1ccc2c(c1)N(CCCN1CCC(CCO)CC1)c1ccccc1S2 [Piperacetazine] | 4.58 | 1.54 | 2.51 | 1.35 | 3.1 | 3.21
CCC(=O)[C@@]1(C)[C@H](C)C[C@H]2[C@@H]3CCC4=CC(=O)C=C[C@]4(C)[C@H]3[C@@H](O)C[C@@]21C [Rimexolone] | -0.0932 | 0.328 | 0.343 | -0.0902 | -0.235 | -0.418
CC1CC(OC(=O)c2ccccc2O)CC(C)(C)C1 (centres undefined) [Homosalate] | -0.265 | -0.48 | -0.0483 | 0.0325 | -0.434 | -0.566
Cc1cc(=O)oc2cc(O)ccc12 [Hymecromone] | -0.504 | -0.0954 | -0.674 | -0.684 | -0.459 | -0.528
C[C@]12C=CC(=O)C=C1CC[C@@H]1[C@@H]2C(=O)C[C@@]2(C)[C@H]1CC[C@]2(O)C(=O)CO [Prednisone] | -0.485 | -0.977 | -0.505 | 0.0271 | -0.452 | -0.412
NNc1nncc2ccccc12 [Hydralazine hydrochloride] | -0.438 | -1.11 | -0.55 | -0.572 | -0.474 | -0.461
CC(C)(Oc1ccc(CCNC(=O)c2ccc(Cl)cc2)cc1)C(=O)O [Bezafibrate] | -0.429 | -0.597 | -0.437 | -0.728 | -0.456 | -0.612
Cc1c(C)c2c(c(C)c1O)CCC(C)(C(=O)O)O2 (centres undefined) [Trolox] | -0.472 | 0.342 | -0.624 | 0.128 | -0.552 | -0.401
Cc1noc(NS(=O)(=O)c2ccc(N)cc2)c1C [Sulfisoxazole] | -0.641 | -0.742 | -0.79 | -0.499 | -0.574 | -0.486
CCCCOc1ccc(OCCCN2CCOCC2)cc1 [Pramoxine hydrochloride] | -0.284 | 1.34 | 0.443 | 2.25 | -0.151 | 0.197
Nc1nc(=O)c2nc(CNc3ccc(C(=O)N[C@@H](CCC(=O)O)C(=O)O)cc3)cnc2[nH]1 [Folic acid] | -0.628 | -1.15 | -0.811 | -0.635 | -0.597 | -0.671
NC(CO)C(=O)NNCc1ccc(O)c(O)c1O (centres undefined) [Benserazide hydrochloride] | -0.379 | 0.144 | -0.376 | -0.254 | -0.42 | -0.5
OCc1cc(C(O)CNCCCCCCOCCCCc2ccccc2)ccc1O (centres undefined) [Salmeterol] | 2.65 | 2.85 | 3.59 | 2.48 | 1.61 | 2.18
CCCc1nn(C)c2c(=O)[nH]c(-c3cc(S(=O)(=O)N4CCN(C)CC4)ccc3OCC)nc12 [Sildenafil] | -0.41 | -0.61 | -0.134 | -0.0955 | -0.415 | -0.257
CC1CNc2c(cccc2S(=O)(=O)N[C@@H](CCCNC(=N)N)C(=O)N2CC[C@@H](C)C[C@@H]2C(=O)O)C1 (some centres undefined) [Argatroban] | -0.429 | -0.462 | -0.724 | 0.346 | -0.455 | -0.335

SMILES | LBPA endosome anti-LBPA integrated intensity (z-score) (A431 [1]) | LBPA endosome anti-LBPA integrated intensity (z-score) (HeLa MZ [2]) | whole-cell filipin (z-score) (A431 [3]) | whole-cell filipin (z-score) (HeLa MZ [4]) | filipin (z-score) (A431 [5]) | filipin (z-score) (HeLa MZ [6])
CCCCOc1cc(C(=O)OCCN(CC)CC)ccc1N [Benoxinate hydrochloride] | 1.79 | 1.63 | 0.624 | -0.0981 | 0.826 | 0.624
CC(C)/N=c1\cc2n(-c3ccc(Cl)cc3)c3ccccc3nc-2cc1Nc1ccc(Cl)cc1 [Clofazimine] | 1.95 | 1.42 | -0.119 | -1.15 | 0.416 | -0.0158
O=C(CCCN1CC=C(n2c(=O)[nH]c3ccccc32)CC1)c1ccc(F)cc1 [Droperidol] | 0.278 | 1.75 | 0.378 | 0.978 | 0.193 | 0.762
CC[C@H](C)C(=O)O[C@H]1C[C@@H](C)C=C2C=C[C@H](C)[C@H](CC[C@@H]3C[C@@H](O)CC(=O)O3)[C@H]21 [Lovastatin] | -0.976 | -1.31 | -0.714 | -0.104 | -0.696 | 0.121
c1ccc(CC2=NCCN2)cc1 [Tolazoline hydrochloride] | -0.404 | 0.69 | -0.609 | -0.502 | -0.487 | -0.331
CC(=O)[C@H]1CC[C@H]2[C@@H]3C=CC4=CC(=O)CC[C@@]4(C)[C@@H]3CC[C@]12C [Dydrogesterone] | 1.19 | 1.12 | 0.649 | 0.0624 | 0.655 | -0.0901
CNCCC(Oc1ccccc1OC)c1ccccc1 (centres undefined) [Nisoxetine hydrochloride] | -0.0713 | 0.75 | 0.38 | 0.302 | -0.0689 | -0.0239
COc1ccc2[nH]c([S+]([O-])Cc3ncc(C)c(OC)c3C)nc2n1 (centres undefined) [Tenatoprazole] | -0.331 | 0.434 | -0.478 | 0.112 | -0.438 | -0.258
CN1[C@@H]2CC[C@H]1C[C@@H](OC(=O)c1c[nH]c3ccccc13)C2 [Tropisetron HCl] | -0.35 | 0.869 | -0.234 | -0.504 | -0.29 | 0.0878
Nc1ccccc1S(N)(=O)=O [2-Aminobenzenesulfonamide] | -0.461 | -0.0157 | -0.474 | -0.217 | -0.417 | -0.589
O=C1OCCN1/N=C/c1ccc([N+](=O)[O-])o1 [Furazolidone] | -0.473 | -0.0304 | -0.00282 | 0.522 | -0.483 | -0.65
Nc1cc(-c2ccncc2)c[nH]c1=O [Amrinone] | -0.468 | -0.737 | -0.578 | -0.805 | -0.461 | -0.541
NC(=O)c1ccc[n+]([C@@H]2O[C@H](COP(=O)([O-])OP(=O)(O)OC[C@H]3O[C@@H](n4cnc5c(N)ncnc54)[C@H](O)[C@@H]3O)[C@@H](O)[C@H]2O)c1 [Nadide] | -0.373 | -0.766 | -0.714 | -0.46 | -0.413 | -0.768
O=C(CCNNC(=O)c1ccncc1)NCc1ccccc1 [Nialamide] | -0.371 | 0.29 | -0.078 | -0.132 | -0.403 | -0.566
C#C[C@]1(O)CC[C@H]2[C@@H]3CCc4cc(OC)ccc4[C@H]3CC[C@@]21C [Ethynylestradiol 3-methyl ether] | -0.376 | 0.717 | -0.391 | 0.0701 | -0.42 | -0.16
Cc1cccc(Nc2ccccc2C(=O)O)c1C [Mefenamic acid] | -0.573 | -1.34 | -0.793 | -0.4 | -0.497 | -0.72
CCc1oc2ccccc2c1C(=O)c1cc(Br)c(O)c(Br)c1 [Benzbromarone] | -0.388 | -0.283 | -0.536 | -0.296 | -0.47 | -0.42
CO[C@@]1(NC(=O)C2SC(=C(C(N)=O)C(=O)O)S2)C(=O)N2C(C(=O)O)=C(CSc3nnnn3C)CS[C@@H]21 (some centres undefined) [Cefotetan] | -0.675 | -1.41 | -0.843 | -0.864 | -0.604 | -0.594
CC(C)Cc1ccc([C@H](C)C(=O)O)cc1 [S-(+)-ibuprofen] | -0.498 | -0.256 | -0.555 | -0.301 | -0.443 | -0.51
C1N2CN3CN1CN(C2)C3 [Methenamine] | -0.374 | 0.113 | -0.146 | 0.773 | -0.379 | -0.0431
COc1ccc(C(=O)NCc2ccc(OCCN(C)C)cc2)cc1OC [Itopride] | -0.646 | -0.657 | -0.844 | -0.665 | -0.581 | -0.36
Nc1c(Br)cc(Br)cc1CN[C@H]1CC[C@H](O)CC1 [Ambroxol hydrochloride] | -0.487 | 0.757 | -0.529 | -0.141 | -0.428 | -0.0836
O=C(O)c1cccnc1 [Niacin] | -0.578 | -1.61 | -0.557 | -0.648 | -0.464 | -0.617
OC(Cn1cncn1)(Cn1cncn1)c1ccc(F)cc1F [Fluconazole] | -0.239 | 0.69 | -0.0365 | 0.704 | -0.366 | -0.348

From the supplement of paper PMC6607015
